Assay outcomes (PubChem)
USP30 inh = inhibitors of human USP30 deubiquitinase | purified USP30, Ub-rhodamine cleavage fluorescence | AID 1645860 | inhibition, % at 25 µM | actives 5.3% (n = 47,000)
USP17 inh = blocks human USP17 ubiquitin-rhodamine cleavage. purified USP17, Ub-rhodamine cleavage fluorescence, 3 h. inhibition, % at 50 µM. actives 6.5% (n = 47,000). AID 1645855
Target sequence (A8MUK1 whole entry, looked up): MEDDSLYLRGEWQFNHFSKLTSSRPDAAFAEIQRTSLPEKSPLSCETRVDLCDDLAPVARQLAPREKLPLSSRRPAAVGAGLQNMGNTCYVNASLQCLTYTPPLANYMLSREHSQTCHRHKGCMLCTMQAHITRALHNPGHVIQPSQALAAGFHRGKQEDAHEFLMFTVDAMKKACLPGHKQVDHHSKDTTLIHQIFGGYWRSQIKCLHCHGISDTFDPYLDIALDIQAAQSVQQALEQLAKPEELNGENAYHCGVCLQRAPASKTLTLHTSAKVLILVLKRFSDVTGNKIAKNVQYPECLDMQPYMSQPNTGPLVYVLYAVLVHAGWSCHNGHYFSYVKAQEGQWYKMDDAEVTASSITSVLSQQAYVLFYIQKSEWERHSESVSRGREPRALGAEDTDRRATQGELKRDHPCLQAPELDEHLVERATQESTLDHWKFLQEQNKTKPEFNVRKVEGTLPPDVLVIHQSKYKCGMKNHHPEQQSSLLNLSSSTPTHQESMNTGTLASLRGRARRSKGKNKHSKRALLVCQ
USP28 inh = human USP28 deubiquitinase inhibition. Q96RU2. purified USP28, Ub-rhodamine cleavage fluorescence, 30 min. inhibition, % at 25 µM. actives 3% (n = 47,000)
Numbers without * were called inactive; i = inactive; · = no result shown. A selection: hits, their analogues and other compounds. The true share with any hit is near 11%. Cut-off read from the data, not from the text of the source: active = inhibition above about 30%; inactive = the rest.

SMILES	USP30 inh	USP17 inh	USP28 inh
Cc1cccc(NS(=O)(=O)c2cc(C(=O)NCc3cccnc3)ccc2C)c1	11	10	7
O=C(C1CCN(c2ncccn2)CC1)N1CCN(Cc2ccccc2)CC1	13	-3	12
CCc1nc2ccccc2n2c(C)nnc12	-2	4	5
CC(c1ccccc1)N1CNc2c(c(=O)[nH]c(=O)n2-c2ccccc2)C1 (centres undefined)	7	8	-3
O=C(Nc1ccccc1F)NC1CCN(c2ccc(F)cc2)C1=O (centres undefined)	80*	51*	26
Cc1ccc(-c2nc(NC(=O)c3c(F)cccc3F)sc2C)cc1Cl	23	37*	9
C=C(C)CSc1nc(CC)nc2sc3c(c12)CC(C)(C)OC3	1	0	25
O=C(CCCCn1c(=O)c2ccccc2n(CC(=O)Nc2ccc(F)cc2)c1=O)NCCc1ccccc1	26	47*	9
COc1ccc2c(c1)[nH]c1c(=O)n(Cc3ccccc3)cnc12	73*	71*	0
CCOc1nccnc1N1CCC(NS(=O)(=O)c2cccnc2)C1 (centres undefined)	-7	3	-1
CC(C)c1ccc(C2CC(=O)c3cnc(NC(=O)c4cccc(Cl)c4)nc3C2)cc1 (centres undefined)	-70	-3	-3
Cc1ccc(-n2ncc3c(O)c(C(=O)Nc4ccccc4F)c(=O)[nH]c32)cc1	19	11	11
CC(=O)N1CCN(Cc2nc(-c3ccc(N4CCCCC4)nc3)no2)CC1	-9	-3	-7
O=C(CSc1ncnc2c1cnn2-c1ccccc1)Nc1ccccc1-c1ccccc1	31*	13	11
Nc1nc(OCc2ccccc2)c2[nH]c(/C=C/c3cccs3)nc2n1	84*	17	67*
Cc1ccc(Cn2nnc3c(=O)[nH]c(C4CCN(S(=O)(=O)c5ccc(S(=O)(=O)NC6CC6)cc5)CC4)nc32)cc1	43*	19	22
Cc1c(-c2nsc(NC(=O)c3ccc(Cl)cc3)n2)nnn1-c1ccccc1F	86*	39*	64*
C=C(C)CSc1nc(Cc2ccccc2)nc2sc3c(c12)CC(C)(C)OC3	11	8	33*
CCc1cc(=O)n(CC(=O)NCc2ccc3c(c2)OCO3)c(N)n1	1	8	0
COc1ccc(NC(=O)Nc2nnc(CC(=O)N3CCCCC3)s2)cc1OC	-8	-7	0
O=C(C1CN(c2nc3c(C(F)(F)F)cccc3s2)C1)N1CCC2(CC1)OCCO2	0	-5	8
C[C@@H]1C(=O)O[C@H]2CC34[C@H]5C[C@@H](C(C)(C)C)C36[C@@H](OC(=O)[C@@H]6O)OC4(C(=O)O5)[C@]21O (some centres undefined)	41*	20	9
CC(=O)NC(Cc1cccc(F)c1)C(=O)NC1CCN(S(=O)(=O)c2cccc3ccccc23)CC1 (centres undefined)	5	4	4
Cn1c(=O)n(CC(O)c2ccccc2F)c2ccccc21 (centres undefined)	4	10	5
COc1ccc(/C=C/C(=O)N2CC[C@@]3(O)CCCC[C@H]3C2c2ccc(OC)cc2)cc1 (some centres undefined)	10	-1	2
SMILES	USP30 inh	USP17 inh	USP28 inh
Cc1ccc(N2CCN(C3=NC(C(=O)Nc4ccccc4)CC(=O)N3)CC2)cc1 (centres undefined)	28	20	12
COc1ccc(NC(=O)c2cc3cccnc3n(C)c2=O)c(OC)c1	-123	-35	-20
COc1ccc(NC(=O)Nc2ccc(CCc3nc4ccccc4[nH]3)cc2)cc1OC	-9	·	-12
CC(=O)Nc1ccc(S(=O)(=O)N(Cc2ccc3c(c2)CCO3)C2CC2)cc1	-21	0	1
O=C(COc1ccc(-c2ccccc2)cc1)N1CCC(Cc2ccccc2)CC1	22	12	22
COc1ccc(-n2nnnc2C(c2ccc(Cl)cc2)N2CCOCC2)cc1 (centres undefined)	-15	-11	-11
O=C1c2c(O)c(Cl)cc3c2[C@@]2(Oc4ccc(O)c5c4[C@]3(O2)[C@@H]2O[C@@H]2C5=O)[C@@H]2O[C@H]12	44*	80*	90*
COc1ccccc1OCC(=O)NCc1ccc(-c2ncncc2-c2cc(C)no2)cc1	1	0	-1
O=c1c2[nH]c3ccc(Br)cc3c2ncn1CCN1CCNCC1	40*	38*	12
Cc1ccc(CNC(=O)NC2CCN(c3ccccc3)C2=O)cc1 (centres undefined)	33*	8	9
COCCN1C(=O)c2ccccc2C(C(=O)Nc2ccc(NC(C)=O)cc2)C12CCCCC2 (centres undefined)	·	12	·
COc1ccc(OC)c(NC(=O)c2cnc(NCc3ccccc3F)nc2C)c1	-10	2	-2
CN(Cc1ccccc1)S(=O)(=O)c1ccc(S(=O)(=O)N2CCN(C(=O)c3cccnc3)CC2)cc1	74*	23	20
COc1ccccc1CNC(=O)Cn1ccc2ccc(Br)cc21	-188	13	-39
C[C@@H]1C(=O)N2CCN(S(=O)(=O)c3ccc(Cl)cc3)C[C@H]2C(=O)N1C	·	11	·
O=C(C1CCCN(Cc2cccc(Cl)c2)C1)N1CCC(Cc2ccccc2)CC1 (centres undefined)	-21	-13	-15
O=C(c1nc(-c2ccccc2)c2c(c1-c1ccccc1)CCC2)N1CCCCC1	-1	-5	-10
CC[C@@H]1CCC[C@H](C)CC[C@@H](O[C@@H]2O[C@@H](C)[C@@H](O)[C@@H](N)[C@H]2O)[C@H](CC)CCCNC1=O	95*	83*	83*
Cc1ccc(-c2nnn(CC(=O)N(c3ccc(C4CCCCC4)cc3)C(C(=O)NC3CCCCC3)c3ccc(F)cc3)n2)o1 (centres undefined)	-18	33*	-6
c1ccc(CC2CCN(Cc3cccc4ccccc34)CC2)cc1	7	6	7
COCCn1c(=O)[nH]c2cc(C(=O)Nc3ccc(OC)c(Cl)c3)ccc2c1=O	22	10	2
COc1ccccc1NC(=O)c1cc2c(C)nn(Cc3ccccc3)c2s1	0	70*	20
O=C(CCCn1c(=O)[nH]c2ccccc2c1=O)N1CCN(c2ccc(Cl)cc2)CC1	41*	-11	3
NC(=O)C1Cc2ccccc2CN1C(=O)c1ccoc1 (centres undefined)	·	-7	·
Cc1ncsc1C(=O)N1CCC2(CC1)CO[C@H]([C@@]1(C)CC[C@@H](C(C)(C)O)O1)C2	-17	-8	-1
SMILES	USP30 inh	USP17 inh	USP28 inh
Cc1ccc(Cn2nnc3c(=O)[nH]c(C4CCN(C(=O)C5CCC5)CC4)nc32)cc1	16	0	-2
CC1c2cc3c(cc2CCN1CC(=O)Nc1cc(Cl)ccc1-n1cncn1)OCCCO3 (centres undefined)	-25	19	-9
COc1ccccc1NC(=O)CSC1=NC2(CCCCC2)Nc2ccccc21	-69	54*	-9
O=C(c1ncn2c1CNS(=O)(=O)c1ccccc1-2)N1CCCC1	-15	-11	-2
CC(=O)N1CC(C(=O)NCc2ccc3c(c2)OCO3)C1	28	2	9
COc1cccc(C(=O)N2c3ncnn3C(c3ccccc3)CC2c2ccccc2)c1 (centres undefined)	24	4	-1
O=C(NC1CCS(=O)(=O)C1)c1ccc(N2CCOc3ccc(Cl)cc32)s1 (centres undefined)	1	40*	6
O=C(NCc1ccccn1)c1nc(-c2ccc3cc[nH]c3c2)no1	0	0	0
CC(=O)N1CCc2cc(S(=O)(=O)NCC(=O)NCc3ccc(Cl)cc3)ccc21	11	·	14
